Source: PubChem BioAssay AID1117358 (Southern Research Institute, 2015)
The whole screen tested about 2,300 compounds, of which about 160 (7%) were called active. No rule for the calls is given here. These entries were drawn from the full list. Entries that show only a call come without a potency. Potency and affinity values are given separately.

Test: viability loss in Vero cells – cytotoxicity control for Vif-APOBEC3G degradation inhibitor project, dose response (AID 1117358)
Conditions: CellTiter-Glo ATP luminescence, 72 h; series mostly up to 40 µM

| Compound | outcome |
| --- | --- |
| CC(=O)C1=C(O)C(=O)N(Cc2ccco2)C1c1ccc(F)cc1 (configuration not stated) | inactive |
| COc1ccc(N2C(=O)C3CCCN3C2c2ccc(C)cc2)cc1 (configuration not stated) | inactive |
| Cc1[nH]c2ccccc2c1C(=O)Cn1c(=O)oc2ccccc21 | inactive |
| Cc1[nH]c2ccccc2c1C(=O)CN1CCC(C(N)=O)(N2CCCCC2)CC1 | inactive |
| Cc1nn(Cc2ccccc2)c(C)c1NC(=O)Cn1nc([N+](=O)[O-])c(Cl)c1C | inactive |
| Cc1nn(Cc2ccc(Cl)cc2)c(C)c1NC(=O)c1cc(-c2ccc3c(c2)OCO3)on1 | inactive |
| CC1(C)Oc2ccc(C(=O)NC3CCCC3)cc2N(CC(=O)NC2CCCC2)C1=O | inactive |
| CCOc1ccc(N(CC(=O)NC(C)(C)C)S(=O)(=O)c2c(C)noc2C)cc1 | inactive |
| Cn1nnnc1SCC(=O)NCc1ccco1 | inactive |
| CN(C)S(=O)(=O)N1CCC(CCCC2CCN(S(=O)(=O)N(C)C)CC2)CC1 | inactive |
| Cc1ccc(NC(=O)COc2ccccc2C(=O)Nc2ccccc2)cc1Cl | inactive |
| O=C(C/C=N/OCc1c(Cl)cccc1Cl)c1ccc(Cl)cc1 | inactive |
| Cc1cc(C)cc(NCc2cc3c(cc2[N+](=O)[O-])OCO3)c1 | inactive |
| O=C(Oc1ccccc1)c1cccc2cccnc12 | inactive |
| CC(C)c1ccc(NC(=O)C(c2ccccc2)N2CCC3(CC2)OCCO3)cc1 (configuration not stated) | inactive |
| Oc1cccc(/C=N/c2c(-c3ccco3)nc3ccccn23)c1 | inactive |
| CCC(c1nnnn1C(C)(C)CC)N(CCCO)Cc1cc2cc(C)cc(C)c2[nH]c1=O (configuration not stated) | inactive |
| Cc1cccc(-n2c(Cc3cc(=O)[nH]c(=O)[nH]3)nnc2SCC(=O)NCC2CCCO2)c1 (configuration not stated) | inactive |
| CC(NC(=O)c1cccs1)C(c1cccs1)N1CCN(Cc2ccccc2)CC1 (configuration not stated) | inactive |
| CCOC(=O)c1c(NC(=O)c2cc(CC(C)C)on2)sc(C(C)=O)c1C | inactive |
| N#CC1=C(Nc2ccccc2)SC=C(c2ccc(Br)cc2)N=C1N1CCOCC1 | inactive |
| Cc1nc2ccc(S(=O)(=O)N(C)CC(=O)N3CCc4ccccc43)cc2s1 | inactive |

| Compound | outcome |
| --- | --- |
| COc1cccc(-c2nnc(SCC(=O)N3CCOCC3)o2)c1 | inactive |
| CCOc1ccc(Cl)cc1S(=O)(=O)N1CCN(c2ccc(F)cc2)CC1 | inactive |
| CCOc1ccc(C2=[N+]([O-])C(C)(C)N(O)C2(C)C)cc1 | inactive |
| O=C(Oc1cccnc1)c1ccc(Cl)cc1 | inactive |
| CC1=CC(C)(C)Nc2ccc(OC(=O)CN3C(=O)c4cccc5cccc(c45)C3=O)cc21 | inactive |
| Cc1ccc(-c2ccc(CCC(=O)O)n2NC(N)=S)cc1 | inactive |
| Cc1cc(-c2[nH]nc3c2C(c2cccc(O)c2)C(C#N)=C(N)O3)c(C)s1 (configuration not stated) | inactive |
| CCC(C)C(NC(=O)[C@@H](NC(=O)c1ccccc1F)C(C)C)C(=O)OC (some centres not stated) | inactive |
| C/C(=N\OC(=O)c1ccc(F)cc1)c1sc(-c2ccccc2)nc1C | inactive |
| Cc1ccc2cc(CN(Cc3nnnn3Cc3ccco3)CC3CCCO3)c(=O)[nH]c2c1C (configuration not stated) | inactive |
| C=CCNc1nc2ccccc2nc1NS(=O)(=O)c1cccs1 | inactive |
| COc1ccc(C(=O)NCc2cn3cccc(C)c3n2)cc1OC | inactive |
| CCOC(=O)C(NC(=O)NC1CCCCC1)(c1ccccc1)C(F)(F)F (configuration not stated) | inactive |
| Cc1cc(C)cc(Nc2ccc(C(=O)O)cc2N)c1 | inactive |
| CCCNC(=S)NC1CCCC1 | inactive |
| S=C(Nc1cccc(Cl)c1)NC1CCCCC1 | inactive |
| COc1ccc(C(=O)NCc2cccnc2)cc1OC | inactive |
| CC1CCN(C(=O)CCc2nc3cc(S(=O)(=O)N(C)C)ccc3n2C)CC1 | inactive |
| CCOC(=O)c1c(C)[nH]c(C(=O)OCC(=O)N2c3ccccc3CC2C)c1C (configuration not stated) | inactive |
| COc1cc(C(=O)Nc2ccc(S(=O)(=O)NC(C)C)cc2)cc(OC)c1OC | inactive |
| COc1ccccc1C(=O)Nc1ccc(S(=O)(=O)Nc2cc(C)nc(C)n2)cc1 | inactive |
| COc1cc(NC(=O)c2cc3nc(C)cc(C)n3n2)c(OC)cc1Cl | inactive |

| Compound | outcome |
| --- | --- |
| NC(=O)C[C@@H]1N[C@]2(C(=O)Nc3ccccc32)[C@@H]2C(=O)N(c3cc(C(F)(F)F)ccc3Cl)C(=O)[C@H]12 | inactive |
| CCc1cc2cc(C)cc(C)c2nc1SCC(=O)N1CCN(C(=O)c2ccco2)CC1 | inactive |
| COc1cc(C(=O)OCCN2CCCCC2)ccc1O | inactive |
| CCN1C(=O)c2ccccc2S(=O)c2ccc(C(=O)NC3CC3)cc21 (configuration not stated) | inactive |
| Cc1cccc(C)c1NS(=O)(=O)c1c(C)[nH]c(=O)[nH]c1=O | inactive |
| CC(C)(C)NC(=O)COC(=O)c1cc(S(=O)(=O)N2CCCCC2)ccc1N1CCOCC1 | inactive |
| CCN(CC)C(=O)CSCC(=O)Nc1ccccc1 | inactive |
| CC(C)(C)OC(=O)N1CCCC1C(=O)N1CCc2ccccc21 (configuration not stated) | inactive |
| CCOC(=O)CSc1nnc(CNC(=O)c2cccs2)n1CCc1ccccc1 | inactive |
| CCN1CCc2c(C#N)c(NCc3ccccc3)nc(N(CC)CC)c2C1 | inactive |
| Nn1c(SCC(=O)NC2CCCc3ccccc32)nnc1-c1cccs1 (configuration not stated) | inactive |
| O=C(Cc1cc(=O)[nH]c(=O)[nH]1)NCC1CCCO1 (configuration not stated) | inactive |
| O=C(NCc1ccncc1)c1ccc(Cn2cc(C(F)(F)F)ccc2=O)cc1 | inactive |
| O=C(NCc1ccccn1)c1ccc(Cn2cc(Br)cn2)o1 | inactive |
| O=S(=O)(c1ccc(OCc2nc3ccccc3s2)c(Cl)c1)N1CCOCC1 | inactive |
| CCNc1nc(OCCNS(=O)(=O)c2cc(C)ccc2C)nc(N(C)C)n1 | inactive |
| CCC(Cc1ccccc1)NC(=O)C1CCN(S(=O)(=O)c2c(C)noc2C)CC1 (configuration not stated) | inactive |
| CC1Cc2ccccc2N1C(=O)C1CCN(S(=O)(=O)Cc2ccccc2)CC1 (configuration not stated) | inactive |
| COC(=O)c1ccc(C)c(NS(=O)(=O)c2ccc(NC(C)=O)cc2)c1 | inactive |
| O=C(CSc1nncs1)NC(=O)NCc1ccccc1 | inactive |
| COc1ccc(S(=O)(=O)N(CC(=O)O)c2ccccn2)cc1 | inactive |
| CC(=O)c1ccc(NC(=O)c2ccc3nc(-c4ccco4)c(-c4ccco4)nc3c2)cc1 | inactive |

| Compound | outcome |
| --- | --- |
| CCOc1ccc(-n2c(=O)c3c(C)c(C)sc3n(CC(=O)NCc3ccco3)c2=O)cc1 | inactive |
| Oc1c(C(c2ccccc2)N2CCN(Cc3ccccc3)CC2)sc2ncnn12 (configuration not stated) | inactive |
| CCOc1cc(C2NC(=O)NC(O)(C(F)(F)F)C2C(=O)c2ccccc2)ccc1OC (configuration not stated) | inactive |
| COc1ccc(CSc2nnnn2C)cc1F | inactive |
| O=C(Nc1ccc2nc(-c3ccco3)c(-c3ccco3)nc2c1)N1CCCCCC1 | inactive |
| O=C(O)CCN1CCOCC1 | inactive |
| O=C(O)c1ccc(S(=O)(=O)c2ccc3c(c2)C(=O)N(Cc2ccco2)C3=O)cc1 | inactive |
| COc1cc(NC(=O)c2nnn(Cc3ccc(SC)cc3)c2N)cc(OC)c1 | inactive |
| O=C(CN1C(=O)NC2(CCCCCCC2)C1=O)NCc1cccs1 | inactive |
| COCC(=O)Nc1sc2c(c1C(=O)OC)C(C(=O)OC)CC2 (configuration not stated) | inactive |
| COC(=O)Nc1sc2c(c1C(=O)NCc1ccco1)CCCC2 | inactive |
| CCOC(=O)c1cc2sc(C)cc2n1CC(=O)N1CCN(C(=O)c2ccco2)CC1 | inactive |
| O=C(c1ccc2c(c1)OCCO2)C1CCN(C(=O)c2ccc(F)cc2)CC1 | inactive |
| CN(C)c1ccc(/C=N\NC(=O)c2csnn2)cc1 | inactive |
| Cc1cc(C(=O)Nc2c(C)cccc2C)n(-c2ccccc2)n1 | inactive |
| CCOC(=O)C1CCN(S(=O)(=O)c2cccc(-c3cn4cccnc4n3)c2)CC1 | inactive |
| COc1ccc(C(=O)N2CCCN(C)CC2)cc1S(=O)(=O)N1CCCc2ccccc21 | inactive |
| Cc1nnc(NC(=O)c2ccc(S(=O)(=O)N(C)Cc3ccccc3)cc2)o1 | inactive |
| O=C(Nc1ccccc1F)c1ccc(S(=O)(=O)NCC2CCCO2)cc1 (configuration not stated) | inactive |
| COCc1nnc(NC(=O)c2ccc(S(=O)(=O)N(C)C3CCCCC3)cc2)o1 | inactive |
| CCOC(=O)c1c(-c2cccs2)csc1NC(=O)CC(C)C | inactive |
